Measurements as given in PubChem BioAssay (NCI).
The panel holds about 83,000 compounds, 20% with a hit somewhere; the sample as a whole holds those more often.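 Percent growth is the endpoint: 0 to 100 indicates growth inhibition (40 means 60% inhibition), 0 means no net growth, and negative values indicate cell death.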 A number with no mark means an inactive call. Calls of active or inactive are those of the source.

These molecules were tested on A549/ATCC NSCLC (assay: NCI-60 one-dose screen, 48 h (100 = growth as untreated, 0 = no growth, -100 = all killed)). Conditions: 10 µM unless noted.
Experimental: Growth inhibition of the A549/ATCC human Non-Small Cell Lung tumor cell line is measured as a screen for anti-cancer activity. Cells are grown in 96 well plates and exposed to the test compound for 48 hours. Compounds are tested at a single concentration, which is 10^-5 M for most compounds. The reported endpoint is percent growth (GI% or GIPRCNT), where numbers from 0 - 100% represent growth inhibition, and numbers from -100% - 0 represent cell death. For example, a value of 40 represents 60% growth inhibition. A value of 0 means no net growth occurred over the course of the experiment. A value of -40 indicates 40% of cells at the beginning of the experiment died by the end of the experiment. A value of -100 means all cells are dead at the end of the experiment.
NCI-60 Human Tumor Cell Lines Screen was performed using the standard one-dose NCI protocol, which is described in more detail at https://dtp.cancer.gov/discovery_development/nci-60/default.htm.
Compounds with GIPRCNT values below 10 were considered active. Activity score was based on GIPRCNT using the following formula: […]
Score is 0 for GIPRCNT values of 100 or above, 50 for GIPRCNT values of 0, and 100 for GIPRCNT values of -100.
`COc1ccc(OC)c(/C=C2\Oc3cc(O)ccc3C2=O)c1` showed a growth of 98.8%. Molecule `Cc1ccc(C2SCC(=O)N2NC(=O)c2[nH]c3ccc(F)cc3c2-c2ccccc2)cc1` (stereo not given) has a growth of 74.1%. With `COc1ccc(Nc2nc(NCCNc3ccnc4cc(Cl)ccc34)nc(N3CCOCC3)n2)cc1` the growth was 70.9%. `CCCCCCCCCCCC(=O)[O][Sn]([CH2]CCC)([CH2]CCC)[CH2]CCC` was tested, and the growth was -91.1% (active). Work on `Cc1nc(NC(=O)COc2cccc(/C=C3\COc4ccccc4C3=O)c2)sc1C` yielded a growth of 30.1%. For `COc1cc(CNCCN2C(=O)c3ccc4c5c(ccc(c35)C2=O)C(=O)N(CCNCc2cc(OC)c(OC)c(OC)c2)C4=O)cc(OC)c1OC`, the growth was -76.5% (active). Work on `O=C(N/N=C/c1ccc(F)cc1)c1[nH]c2ccc(I)cc2c1-c1ccccc1` yielded a growth of 32.4%. In the case of `COc1ccc(-c2nc3sc(C)cn3c2/C=C/C(=O)c2cc(OC)c(OC)c(OC)c2)cc1`, the growth is reported as 57.1%. `CS(=O)(=O)Nc1cccc(C(=O)NCc2ccc(N3CCOCC3)cc2)c1` gave a growth of 119%. Work on `COc1cc(/C=C2\C(=O)N(c3c(Cl)cccc3Cl)c3ccccc32)cc(OC)c1O` yielded a growth of 16.9%. Molecule `Cc1ccc2nc(NC(=O)CSC(=S)N3CCN(C)CC3)sc2c1` has a growth of 95.3%. With `CC(C)(C)[Si](C)(C)OC1[C@@H](COC(N)=O)O[C@@H](n2cnc3c(N)ncnc32)[C@H]1O[Si](C)(C)C(C)(C)C` (stereo not given in full) the growth was 67.8%. `FC(F)(F)c1cc(CNc2nc(Cl)ncc2Br)cc(C(F)(F)F)c1` was tested, and the growth was 83%. In the case of `C=C[C@H]1C[C@@H]2C[C@@H]3[C@H]4C/C=C\C(=O)NCCCC5NC(=O)C(=C(O)/C=C/[C@@H]4CC(=O)[C@H]3[C@@H]2[C@H]1C)C5=O` (stereo not given in full), the growth is reported as -91% (active). Molecule `CC(C)N1CCN(c2ccc(OC[C@H]3CO[C@](Cn4cncn4)(c4ccc(Cl)cc4Cl)O3)cc2)CC1` has a growth of 89.6%. Work on `NS(=O)(=O)c1ccc(C(=O)N/N=C(\CS(=O)(=O)c2ccccc2)c2cc3cc(Br)ccc3o2)cc1` yielded a growth of 87%. In the case of `N#CC1=C(N)Oc2cc(N)ccc2C1c1ccc(F)cc1` (stereo not given), the growth is reported as 74.2%. For `C[C@]1(CO)C[C@@H](O)C[C@]2(C)[C@@H]1CC[C@@]13C[C@@H]4[C@@H](C[C@H]12)[C@]4(C)C3`, the growth was 102%. For `COc1ccc(-n2c(SCc3cc(OC)c(OC)c(OC)c3)nc3ccc(C)cc3c2=O)c(OC)c1`, the growth was 19%. `CCC(C)Oc1cc(/C=N/NC(=O)c2cnn3c2NC(c2ccccc2)C3)ccc1OC` (stereo not given) was tested, and the growth was 43.6%. `CCSc1nnc2c3cc(Br)ccc3n(C)c2n1` showed a growth of 102%. In the case of `c1ccc2cc(Cn3c(-c4ccc5ccccc5c4)[n+](Cc4ccc5ccccc5c4)c4ccccc43)ccc2c1`, the growth is reported as -65.3% (active). Work on `O=c1nc(NO)[nH]c(=O)n1Cc1ccc(F)cc1` yielded a growth of 104%. With `CCN(C(=O)c1ccc2c3c(cccc13)C=C2)c1ccccc1` the growth was 80.2%. Molecule `O=C1N/C(=C\c2ccccc2)c2ncccc21` has a growth of 106%. In the case of `COc1cc(C(=O)N(C(C)C)C2CCCCC2)cc(OC)c1OC`, the growth is reported as 97.2%. Work on `CN1CCN(c2nc(-c3ccncc3)nc3sc4c(c23)CCCCCC4)CC1` yielded a growth of 69%. `O=c1[nH]c(-c2ccncc2)nc2sc3c(c12)CCCCCC3` was tested, and the growth was 43.7%. For `COc1cccc(C2CC(=O)Nc3cc4c(cc32)OCO4)c1OC` (stereo not given), the growth was 89.8%. Work on `O=C(N/N=C(\CS(=O)(=O)c1ccccc1)c1cc2cc(Br)ccc2oc1=O)c1ccccc1` yielded a growth of 95.3%. With `O=C(COc1cccc(/C=C2\COc3ccccc3C2=O)c1)c1ccccc1` the growth was 89.2%. `CC1(C)N=C(N)N=C(N)N1c1cccc(/C=C/C=C/c2cccc([N+](=O)[O-])c2)c1` gave a growth of 28.2%. `Cc1ccccc1-n1nnc(C(=O)Nc2ccc(-c3ccccc3)cn2)c1C` showed a growth of 29.8% [50 µM]. For `COc1ccc(-c2[nH]ncc2Nc2cc(OC)c(OC)c(OC)c2)cc1`, the growth was 61.2%. `COC(=O)[C@@H]1CCCN1C(=O)[C@@H]1CCCN1C(=O)[C@@H](Cc1c[nH]c2ccccc12)NC(=S)Nc1cc(C(F)(F)F)cc(C(F)(F)F)c1` was tested, and the growth was 56.4%. With `O=[N+]([O-])c1cc2c(cc1Br)C1C(C3C2C(Cl)(Cl)C(Cl)=C(Cl)C3(Cl)Cl)C(Cl)(Cl)C(Cl)=C(Cl)C1(Cl)Cl` (stereo not given) the growth was 95.7%. Molecule `FC(F)(F)c1cc(CNc2ncc(Br)c(Cl)n2)cc(C(F)(F)F)c1` has a growth of 101%. With `NC(=O)c1cc(Cl)ccc1NC(=O)COc1ccccc1` the growth was 52.8%. In the case of `Cn1c2c(cc(S(=O)(=O)c3ccccc3)c1=O)CCc1c-2cnn1-c1ccccc1Cl`, the growth is reported as 86.7%. `CCCN1CCN(c2ccc3nc(-c4ccc5nc(-c6ccc(C(F)(F)F)cc6)[nH]c5c4)[nH]c3c2)CC1` was tested, and the growth was -65.1% (active).
